The list is not random: actives were taken first. Their share in the collection is about 3.5%.
Anthrax LF prot – inhibitors of Bacillus anthracis lethal factor protease | hit rate 0.12% among 360,000 | AID 588501 | inhibition, % at 10 µM | multiplex microsphere protease cleavage assay, LF | P15917; note: plate controls were buffer without enzyme for full effect and enzyme alone for no effect
Target sequence (P15917 whole entry, looked up): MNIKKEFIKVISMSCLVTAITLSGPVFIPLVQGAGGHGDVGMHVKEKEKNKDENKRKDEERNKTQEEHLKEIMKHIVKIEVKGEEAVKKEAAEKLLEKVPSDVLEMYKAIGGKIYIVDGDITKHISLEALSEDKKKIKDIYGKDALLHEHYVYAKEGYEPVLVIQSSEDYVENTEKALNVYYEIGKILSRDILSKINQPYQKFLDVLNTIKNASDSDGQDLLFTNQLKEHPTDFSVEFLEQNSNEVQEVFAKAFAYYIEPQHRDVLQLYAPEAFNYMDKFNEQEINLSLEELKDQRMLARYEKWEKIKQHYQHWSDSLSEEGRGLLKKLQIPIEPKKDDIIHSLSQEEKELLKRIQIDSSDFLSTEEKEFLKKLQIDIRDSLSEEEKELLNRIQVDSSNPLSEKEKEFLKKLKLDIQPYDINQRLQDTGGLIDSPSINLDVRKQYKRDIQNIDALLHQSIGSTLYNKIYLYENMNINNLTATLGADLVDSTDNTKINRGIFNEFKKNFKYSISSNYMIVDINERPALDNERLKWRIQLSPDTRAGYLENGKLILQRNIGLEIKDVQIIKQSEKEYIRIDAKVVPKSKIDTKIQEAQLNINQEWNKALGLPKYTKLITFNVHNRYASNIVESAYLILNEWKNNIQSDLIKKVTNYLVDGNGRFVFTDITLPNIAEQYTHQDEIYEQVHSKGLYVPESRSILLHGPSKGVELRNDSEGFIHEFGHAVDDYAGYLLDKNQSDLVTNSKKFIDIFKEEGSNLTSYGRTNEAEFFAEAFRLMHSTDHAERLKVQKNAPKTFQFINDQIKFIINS
BoNT-A LC inh2 – blocks Botulinum neurotoxin A light chain protease; hit rate 0.17% among 360,000; multiplex microsphere protease substrate cleavage, flow cytometry; AID 588499; inhibition, % at 10 µM; note: plate controls were buffer without enzyme for full effect and enzyme alone for no effect
Bead autofluor – flagged as autofluorescent in microsphere protease counterscreen; compound autofluorescence counterscreen, microsphere flow cytometry; hits give high values; fluorescence intensity (concentration not given with the values); hit rate 3.1% among 360,000; AID 624483; in the data active = fluorescence intensity above about 16000; inconclusive = no clear call, values can overlap the other calls
BoNT F protease – blocks Botulinum neurotoxin F light chain protease. Multiplex microsphere protease cleavage assay, flow cytometry. inhibition, % at 10 µM. hit rate 0.22% among 360,000. AID 588497; in the data active = inhibition above about 35%, passing the limit was not always enough; inconclusive = no clear call, values can overlap the other calls; note: plate controls were buffer without enzyme for full effect and enzyme alone for no effect
BJeLR lethal – BJeLR cell viability loss; BJeLR (HRASV12) viability, CellTiter-Glo ATP luminescence, 48 h; inhibition, % (concentration not given with the values); hit rate 0.17% among 300,000; AID 1554; in the data active = inhibition above about 50%; inconclusive = no clear call, values can overlap the other calls
Starred values were filed as active, the others as inactive; ? = inconclusive; / = no result given. Cut-off read from the data, not from the text of the source, unless noted: active = inhibition above about 30%; inconclusive = no clear call, values can overlap the other calls; inactive = below that.

SMILES	Anthrax LF prot	BoNT-A LC inh2	Bead autofluor	BoNT F protease	BJeLR lethal
CCSC1=C(C#N)C(c2cccs2)C(C(=O)OC)=C(C)N1 (stereo not drawn)	0	?	22477*	4	3
CN(C(=O)CSc1nc(N)cc(=O)[nH]1)C1CCCCC1	1	-1	4153	3	/
O=c1[nH][nH]c2nc(C(F)(F)F)cc(C(F)(F)F)c12	-1	?	22696*	1	4
CC(C(=O)NC1CCCC1)N(C(=O)Cn1nnc(-c2ccc(F)cc2)n1)c1ccccc1F (stereo not drawn)	-3	1	4115	5	5
CN1CCN(C(=O)COc2ccc(S(=O)(=O)NCc3ccccc3)cc2Cl)CC1	-7	0	9545	-3	-5
CC(=NNC(=S)N1CCN(c2ccccn2)CC1)c1nccs1	31*	16	3551	30	/
CCCCc1c(-c2ccccc2OC)ncn1Cc1cccc(-c2ccccc2)c1	2	0	4440	-6	/
O=C(Nc1cccc(C(F)(F)F)c1)c1csc([C@H]2C[C@H](O)[C@@H](CO)O2)n1	-4	0	3540	-2	/
CCC(=NCCCN(CC)CC)c1c(O)n(C2CCCCC2)c(=O)[nH]c1=O	0	-3	25763*	-3	-4
CCc1ccc(C(=O)N2CCCN(C)CC2)s1	-2	2	5238	2	-24
CCc1cc(OCCCSc2nc(C)cc(=O)[nH]2)ccc1Cl	0	?	24555*	-3	6
COc1cccc(CN(C)C(=O)c2ccc3nccnc3c2)c1	2	2	3298	-15	3
c1ccc(-n2ncc3c(NCc4ccccn4)ncnc32)cc1	0	-1	24065*	-2	2
O=C1CC(SCc2nc3ccccc3[nH]2)C(=O)N1c1ccc(F)c(Cl)c1 (stereo not drawn)	-4	0	22834*	-3	-12
CCOC(=O)C1CCN(c2c(Nc3ccc(C)c(C)c3)c(=O)c2=O)CC1	-3	0	4069	-1	-4
COc1cc(CN2CCCCCC2)cc([N+](=O)[O-])c1O	-6	-5	4743	-8	13
CCN(CC)CCN(Cc1cc2cc3c(cc2[nH]c1=O)OCCO3)C(=O)NC1CCCCC1	2	0	4951	-6	5
COc1ccc(OCC(O)CNC(=O)c2ccc(OC)cc2)cc1 (stereo not drawn)	-2	0	2605	-1	-7
COC(=O)c1ccc(NC(=O)CSc2nncn2C)cc1	-2	0	3882	-3	-2
Cn1cnc([N+](=O)[O-])c1NCc1ccccc1	?	7	3764	40*	11
Cc1n(CC(O)COCc2ccccc2)c2ccccc2[n+]1C (stereo not drawn)	-2	-2	23714*	-1	-16
CCOC(=O)c1cccnc1SCC(=O)N(C)c1ccccc1	3	1	22147*	0	4
CC(C)(C)NC(=O)C1c2ccccc2OCC(=O)N1Cc1ccccc1 (stereo not drawn)	3	0	4220	1	/
CC1CCN(CCCn2c(=S)[nH]c3ccc(N4CCOCC4)cc3c2=O)CC1	-1	-2	22801*	-3	4
CCc1ccccc1NC(=O)CC1S/C(=N\c2nccs2)N(CC)C1=O (stereo not drawn)	-1	-2	17187*	0	-10
SMILES	Anthrax LF prot	BoNT-A LC inh2	Bead autofluor	BoNT F protease	BJeLR lethal
Cc1csc(NC(=O)C2(C)CCN2C(=O)C(C)C)c1C#N (stereo not drawn)	-5	0	3809	-3	/
COc1cc(Br)cc2cc(C(=O)N3CCN(c4ccccn4)CC3)c(=O)oc12	0	-1	23664*	-1	6
COc1ccc(S(=O)(=O)N(C)C[C@@H]2Oc3cc(C#CC4CCCCC4)ccc3S(=O)(=O)N([C@@H](C)CO)C[C@@H]2C)cc1	-7	0	3246	-2	/
COC(=O)c1ccc(COc2ccc(Cl)cc2)o1	-6	1	3301	-2	2
CCn1c(SCc2cc(=O)[nH]c3ccccc23)nc2c1c(=O)n(C)c(=O)n2C	-2	-4	24332*	-9	/
CN1OC[C@@H]2CN(S(=O)(=O)c3cc(Cl)cc(Cl)c3)[C@H](c3ccc(-c4ccc(C#N)cc4)cc3)C[C@@H]21	-1	1	5820	-4	/
O=C(NCC1CC1)c1ccc(-c2cn[nH]c2)c2ccoc12	-5	0	3815	-1	/
Cc1cccc(-n2c(-c3csc(C)c3)n[nH]c2=S)c1	-8	?	16396*	-2	-11
O=C(NCc1ccccn1)Nc1cccc(NC(=O)NCc2ccccn2)c1	0	-2	22604*	-3	-1

Screens deposited in PubChem BioAssay by several laboratories.
